Data taken from PubChem BioAssay (NCATS).
Inconclusive results are not listed. Where a call stands in place of a potency, no number is given. Values without a mark were called inactive. The source made the active and inactive calls. Calls follow the shape of the dose curve; as a rule, active = well fitted curve in the direction sought with a large enough effect; inconclusive = small, poorly fitted or top-dose-only effect, or another doubt; inactive = no such curve, though single readings can be large; an effect the other way counts as inactive or inconclusive.

Experiments:
[1] = biological target: Rap guanine nucleotide exchange factor 3 (Homo sapiens) (UniProt O95398); assay: Confirmatory qHTS for antagonist of cAMP-regulated guanine nucleotide exchange factor 3 (EPAC1) (AID 1645880); conditions: EPAC1 Rap1B-BODIPY-GDP exchange, fluorescence; activity, negative = inhibition: at 115 µM (top of the series); also: nearly all actives have a fitted effect of over 55% in size; also: potency is read from the fitted curve at half-maximal effect
Procedure, shortened: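 Released BODIPY-GDP fluoresces less than Rap1-bound BODIPY-GDP; the signal is followed at 480/540 nm at 5-min intervals over 30 min, after 5 min at room temperature. Reactions contain 100 nM EPAC1, 250 nM RAP1B-BODIPY-GDP and 50 uM GDP; results are normalized to ATA and DMSO.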

[2] = biological target: Rap guanine nucleotide exchange factor 3 (Homo sapiens) (UniProt O95398); assay: Confirmatory qHTS for agonist of cAMP-regulated guanine nucleotide exchange factor 3 (EPAC1) (AID 1645881); also: nearly all actives have a fitted effect of over 75% in size; also: potency is read from the fitted curve at half-maximal effect;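 as to activation: EPAC1 catalysed release of BODIPY-GDP from Rap1B seen as fluorescence loss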
[3] = biological target: Rap guanine nucleotide exchange factor 4 (Homo sapiens) (UniProt Q8WZA2); assay: Confirmatory qHTS for agonist of cAMP-regulated guanine nucleotide exchange factor 4 (EPAC2) (AID 1645884);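 also: nucleotide exchange releases bodipy-GDP from Rap1 and this lowers its fluorescence; nearly all actives have a fitted effect of over 65% in size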; also: potency is read from the fitted curve at half-maximal effect
[4] = biological target: Rap guanine nucleotide exchange factor 3 (Homo sapiens) (UniProt O95398); assay: Counterscreen qHTS for antagonist of cAMP-regulated guanine nucleotide exchange factor 3 (EPAC1) (AID 1645888)
Procedure, shortened: (§1)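 Measured: fluorescence of BODIPY-GDP bound to Rap1B, which falls as exchange proceeds. Conditions include 50 uM competing GDP, 5 and 30 min reads, and a later cAMP challenge for antagonist detection.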

[5] = biological target: Rap guanine nucleotide exchange factor 3 (Homo sapiens) (UniProt O95398); assay: Counterscreen qHTS for agonist of cAMP-regulated guanine nucleotide exchange factor 3 (EPAC1) (AID 1645889); also: nearly all actives have a fitted effect of over 40% in size; also: potency is read from the fitted curve at half-maximal effect
Procedure, shortened: as §1

Chain of Rap guanine nucleotide exchange factor 4 (Homo sapiens) (Q8WZA2 whole entry, looked up): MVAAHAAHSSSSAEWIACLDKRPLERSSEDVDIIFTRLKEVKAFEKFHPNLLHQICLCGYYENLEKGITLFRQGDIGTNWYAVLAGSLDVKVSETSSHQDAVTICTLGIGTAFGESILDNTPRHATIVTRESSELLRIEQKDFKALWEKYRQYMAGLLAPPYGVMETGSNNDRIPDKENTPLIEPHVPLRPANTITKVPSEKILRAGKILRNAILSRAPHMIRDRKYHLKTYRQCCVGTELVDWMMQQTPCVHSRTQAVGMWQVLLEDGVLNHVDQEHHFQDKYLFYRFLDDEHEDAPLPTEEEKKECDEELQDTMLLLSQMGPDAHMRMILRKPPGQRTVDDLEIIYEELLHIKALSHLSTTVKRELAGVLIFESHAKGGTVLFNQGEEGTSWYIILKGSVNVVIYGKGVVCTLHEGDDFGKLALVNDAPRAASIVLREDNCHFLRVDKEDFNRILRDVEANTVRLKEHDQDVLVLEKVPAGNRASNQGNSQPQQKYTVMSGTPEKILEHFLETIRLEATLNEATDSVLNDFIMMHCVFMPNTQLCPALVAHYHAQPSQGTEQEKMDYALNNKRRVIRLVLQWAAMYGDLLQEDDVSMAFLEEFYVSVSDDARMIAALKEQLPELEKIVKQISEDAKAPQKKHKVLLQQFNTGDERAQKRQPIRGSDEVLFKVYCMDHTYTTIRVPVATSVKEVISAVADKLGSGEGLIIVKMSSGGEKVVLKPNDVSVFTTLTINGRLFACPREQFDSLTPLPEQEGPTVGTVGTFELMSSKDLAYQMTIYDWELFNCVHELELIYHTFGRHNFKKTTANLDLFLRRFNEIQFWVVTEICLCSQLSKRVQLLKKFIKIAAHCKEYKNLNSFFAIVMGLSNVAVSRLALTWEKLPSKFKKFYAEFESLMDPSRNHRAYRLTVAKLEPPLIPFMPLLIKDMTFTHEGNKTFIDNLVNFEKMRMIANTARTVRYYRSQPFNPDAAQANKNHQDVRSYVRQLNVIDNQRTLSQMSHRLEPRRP
Chain of Rap guanine nucleotide exchange factor 3 (Homo sapiens) (O95398 whole entry, looked up): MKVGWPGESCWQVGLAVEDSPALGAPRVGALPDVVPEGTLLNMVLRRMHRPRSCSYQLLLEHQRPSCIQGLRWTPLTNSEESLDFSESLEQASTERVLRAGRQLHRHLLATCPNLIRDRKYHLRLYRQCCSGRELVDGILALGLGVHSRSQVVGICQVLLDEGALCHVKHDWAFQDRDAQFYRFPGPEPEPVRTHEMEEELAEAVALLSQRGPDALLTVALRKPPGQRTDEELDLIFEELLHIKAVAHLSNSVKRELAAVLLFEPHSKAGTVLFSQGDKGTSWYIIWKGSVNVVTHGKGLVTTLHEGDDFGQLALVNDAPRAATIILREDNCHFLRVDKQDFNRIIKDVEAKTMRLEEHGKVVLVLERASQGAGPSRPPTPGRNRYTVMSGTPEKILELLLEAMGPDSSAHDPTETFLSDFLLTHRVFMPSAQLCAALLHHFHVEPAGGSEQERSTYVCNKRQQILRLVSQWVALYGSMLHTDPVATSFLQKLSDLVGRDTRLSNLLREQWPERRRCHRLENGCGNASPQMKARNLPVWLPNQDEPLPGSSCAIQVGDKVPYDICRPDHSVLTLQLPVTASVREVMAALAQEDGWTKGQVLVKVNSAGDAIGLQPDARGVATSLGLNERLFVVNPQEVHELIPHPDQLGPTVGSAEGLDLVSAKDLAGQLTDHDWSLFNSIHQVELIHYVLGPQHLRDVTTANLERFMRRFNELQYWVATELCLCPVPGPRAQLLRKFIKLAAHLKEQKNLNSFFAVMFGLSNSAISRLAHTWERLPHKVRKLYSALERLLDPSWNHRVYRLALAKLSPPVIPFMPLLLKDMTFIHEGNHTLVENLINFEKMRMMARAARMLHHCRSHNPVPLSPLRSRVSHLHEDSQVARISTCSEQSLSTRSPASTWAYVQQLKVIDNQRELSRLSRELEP

SMILES	Potency [1]	Potency [2]	Potency [3]	Potency [4]	Potency [5]	activation [3]	activity change, negative = inhibition [4]	activation [5]
CCCN(C(=O)COC(=O)COc1c(C)cccc1C)c1c(N)n(Cc2ccccc2)c(=O)[nH]c1=O	inactive	inactive	inactive	inactive	inactive			
COc1ccc(OC)c(C(C[N+](=O)[O-])c2c(C)cc3ccccn23)c1 (stereo not given)	inactive	inactive	inactive	inactive	inactive			
O=C1CC(=O)Nc2cc(S(=O)(=O)Nc3ccc(Cl)c(C(F)(F)F)c3)ccc2N1	inactive	inactive	inactive	inactive	inactive			
COc1ccc(/C=C2\SC(=S)NC2=O)cc1OS(=O)(=O)c1ccc(NC(C)=O)cc1	37.9 µM (active)	inactive	inactive	inactive	inactive			
O=C(O)c1ccccc1NS(=O)(=O)c1ccc(N/N=C/c2cccc(O)c2O)c([N+](=O)[O-])c1	9.53 µM (active)	inactive	inactive	inactive	inactive			
O=C1c2ccccc2S(=O)(=O)c2cc(N3CCC(C(=O)N4CCCCC4)CC3)ccc21	inactive	89.1 µM (active)	100 µM (active)	inactive	56.2 µM (active)			
CCCN(CC1CC1)c1cc2c(c3c1ccn3C)C1CCC2C1 (stereo not given)	inactive	inactive	inactive	inactive	inactive			
O=C(CN1C(=O)NC2(CCCC2)C1=O)Nc1nc2c(F)cc(F)cc2s1	inactive	inactive	inactive	inactive	inactive			
CC(=O)OCCNc1cc(N2CCN(C)CC2)c2noc3c2c1C(=O)c1ccccc1-3	inactive	inactive	inactive	inactive	inactive			
COCc1cc(C)nc(SCC(=O)c2ccc(O)c(O)c2)c1C#N	37.9 µM (active)	inactive	inactive	inactive	inactive			
Cc1nnc(SCCn2c(N3CCC(Cc4ccccc4)CC3)nc3c2c(=O)[nH]c(=O)n3C)s1	inactive	inactive	inactive	inactive	inactive			
CC(=O)Nc1scc(-c2ccccc2)[n+]1-c1ccc(C)cc1	inactive	inactive				11.2% [at 17.1 µM, percent relative to cAMP agonist control]	-4.14% [at 30.8 µM]	4.92% [at 30.8 µM]
COc1ccc(OC)c(NC(=O)C2(C)CCN2Cc2ccsc2)c1 (stereo not given)	inactive	inactive	inactive	inactive	inactive			
CCOc1ccccc1OCC(=O)Nc1cc(S(=O)(=O)N2CCCCC2)ccc1N1CCN(CC)CC1	inactive	inactive	inactive	inactive	inactive			
CC(=NNC(=O)c1ccncc1)c1ccc2ccccc2c1O	inactive	100 µM (active)	112 µM (active)	inactive	39.8 µM (active)			
C[C@H](CO)N1C[C@H](C)[C@@H](CN(C)C)Oc2c(NS(=O)(=O)c3ccccc3)cccc2C1=O	inactive	inactive	inactive	inactive	inactive			
CS/C(Nc1cc(Cl)ccc1Cl)=C(/C#N)C(=O)c1ccco1	67.5 µM (active)	inactive	inactive	inactive	inactive			
CC(C)(C)c1ccc(OCC(=O)Nc2ccc(C(=O)Nc3ccccc3C(=O)O)cc2)cc1	75.7 µM (active)	inactive	inactive	inactive	inactive			
COc1ccc(C(=O)n2c(-c3ccco3)nc3ccccc32)cc1	inactive	inactive				7.17% [at 17.1 µM, percent relative to cAMP agonist control]	-27.8% [at 30.8 µM]	10% [at 30.8 µM]
O=S(=O)(c1ccc(Cl)cc1Br)N1CCCCC1	inactive	inactive				12.1% [at 17.1 µM, percent relative to cAMP agonist control]	-6.37% [at 30.8 µM]	10.6% [at 30.8 µM]
Cc1ccc(N2CC(c3nc4ccccc4[nH]3)CC2=O)c(C)c1 (stereo not given)	inactive	inactive	inactive	inactive	inactive			
Cc1cc2ccccc2cc1C(=O)c1ccccc1	inactive	inactive				3.89% [at 17.1 µM, percent relative to cAMP agonist control]	-19.3% [at 30.8 µM]	5.51% [at 30.8 µM]
Cc1nnc(SCC(=O)Nc2sccc2C#N)s1	inactive	inactive	inactive	inactive	0.0178 µM (active)			
CC(=O)NC(c1ccccc1)c1nc(-c2cccs2)cs1 (stereo not given)	inactive	inactive	inactive	inactive	inactive			
Nc1nnc(CC(=O)N/N=C/c2cc([N+](=O)[O-])cc(Br)c2O)s1	10.7 µM (active)	inactive	inactive	inactive	inactive			

SMILES	Potency [1]	Potency [2]	Potency [3]	Potency [4]	Potency [5]	activation [3]	activity change, negative = inhibition [4]	activation [5]
O=C(/C=C/c1ccco1)N1CCCC(c2ccccc2)C1 (stereo not given)	67.5 µM (active)	inactive	inactive	inactive	inactive			
O=C(Cc1ccccc1)Nn1c(O)c(/C=C2\C=Nc3ccccc32)sc1=S	inactive	112 µM (active)	100 µM (active)	inactive	39.8 µM (active)			
O=C(CN1C(=O)N/C(=C\c2ccccc2OCc2ccc(C(=O)O)cc2)C1=O)Nc1ccc(F)cc1	42.6 µM (active)	inactive	inactive	inactive	inactive			
Cc1ccc(S(=O)(=O)N2[C@@H](c3cccc(Cl)c3)C(C(=O)O)=CC[C@H]2c2ccc(Cl)c(Cl)c2)cc1	67.5 µM (active)	inactive	inactive	inactive	inactive			
COc1ccc(OC)c(NC2c3ccccc3C(=O)N2c2cccnc2)c1 (stereo not given)	inactive	inactive	inactive	inactive	inactive			
CCN(CC(=O)Nc1c(F)cccc1F)C(=O)/C=C/c1ccc2ccccc2n1	8.49 µM (active)	inactive	inactive	inactive	inactive			
Cc1ccc2c(c1)C(=O)CC(c1ccccc1)S2 (stereo not given)	inactive	inactive				-3.98% [at 17.1 µM, percent relative to cAMP agonist control]	-21.7% [at 30.8 µM]	6.35% [at 30.8 µM]
COc1ccc(S(=O)(=O)Nc2cccc(C)c2C)c2cccnc12	inactive	inactive	inactive	inactive	inactive			
CC(=O)c1cc(C#N)c(N(C)Cc2ccccc2)nc1C	inactive	inactive				0.456% [at 17.1 µM, percent relative to cAMP agonist control]	-7.5% [at 30.8 µM]	0.131% [at 30.8 µM]
O=[N+]([O-])c1cc(/C=N/O)ccc1Oc1ccccc1Cl	inactive	inactive	inactive	inactive	inactive			
Nc1nc(C(c2ccccc2)c2ccccc2)cs1	inactive	inactive	inactive	inactive	inactive			
O=S(=O)(Nc1ccc(C(O)(C(F)(F)F)C(F)(F)F)cc1)c1ccc(Cl)c2nonc12	42.6 µM (active)	inactive	inactive	inactive	inactive			
CC(=O)c1c(-c2ccccc2)c2cc(Cl)ccc2n(C)c1=O	inactive	inactive				-9.72% [at 17.1 µM, percent relative to cAMP agonist control]	-1.67% [at 30.8 µM]	9.36% [at 30.8 µM]
CCC1SC2=NC(C)=C(C(=O)OC)C(c3cccs3)N2C1=O (stereo not given)	inactive	inactive				-2.13% [at 17.1 µM, percent relative to cAMP agonist control]	-9.77% [at 30.8 µM]	5.87% [at 30.8 µM]
O=C1c2ccccc2C(Nc2cccnc2)N1Cc1ccccc1Cl (stereo not given)	inactive	inactive	inactive	inactive	inactive			
Cc1noc(C)c1COc1ccccc1C(=O)NCCc1ccc(Cl)cc1	inactive	inactive	inactive	inactive	inactive			
CN(C)c1ccc(/C=C(\C#N)c2ccccn2)cc1	inactive	inactive	inactive	inactive	inactive			
CCOC(=O)c1[nH]c2ccc(OCC)cc2c1NC(=O)CN1CCN(c2ccccn2)CC1	inactive	inactive	inactive	inactive	inactive			
CC1CN(C(=O)CCC(=O)NCc2ccc(F)cc2)c2ccccc2S1 (stereo not given)	inactive	inactive				-4.63% [at 17.1 µM, percent relative to cAMP agonist control]	-2.67% [at 30.8 µM]	31.5% [at 30.8 µM]
Cc1ccc(S(=O)(=O)NN2C(=O)/C(=C/c3cccc(F)c3)SC2=S)cc1	23.9 µM (active)	inactive	inactive	inactive	inactive			
CCCCCN(C(=O)CCC(=O)OCC(=O)N1CCC(C)CC1)c1c(N)n(CCCC)c(=O)[nH]c1=O	inactive	inactive	inactive	inactive	inactive			
O=C(CS(=O)(=O)c1ccccc1)c1cc2cc(F)ccc2oc1=O	75.7 µM (active)	inactive	inactive	inactive	inactive			
CCOC(=O)C1=C(N)c2ccccc2CC1C1CCCC1 (stereo not given)	inactive	inactive	inactive	inactive	inactive			
Clc1cccc(-c2ccc3nccn3c2)c1Cl	inactive	inactive	inactive	inactive	inactive			
